This is an account of results in the supplement of paper PMC11417369.

Over roughly 25,000 sequences, “ln(normalized median fluorescence intensity)” has its median near 9.3; the highest 2% begin near 10. What follows is part of a selection rich in the highest values, with near analogues and random picks from the rest.

In the experiment the test system is PF3D7_0420300 AP2 domain 1 (GST-tagged). In words: gcPBM binding intensity (ln(normalized median fluorescence intensity)); higher = stronger DNA binding. The gist of the method:
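Binding intensity is defined as the maximum Masliner-normalised natural-log median intensity across replicate spots for either probe orientation. It was measured on an Agilent 4 × 180k array of primer-extended double-stranded 36-bp intergenic genomic probes and negative controls, to which GST-tagged P. falciparum DNA-binding domains made in E. coli were applied for 1 h in 1× PBS with 1% milk, 0.2 mg/ml BSA, 0.5% salmon testes DNA and 0.03% Triton X-100. Detection was by Alexa488 anti-GST antibody and scanning at 488 nm.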
With “GTATATATATATATATGTACTAATTAGTAGTTTACG [XGTACX_site6274]”, the “gcPBM binding intensity (ln)” value worked out at 9.25. With “ACATATTCATATGGAAGTACGATAATGTAGTCATAT [XGTACX_site7080]”, the “gcPBM binding intensity (ln)” value is 9.37. For “GCTATAAATACAGACGCACACATATACATACAGATA [CACACA_site5778]”, the “gcPBM binding intensity (ln)” value turned out to be 9.49. As for “TACAACCTTTAGACAAGTACAAGAATTATATGTGGC [XGTACX_site4581]”, the “gcPBM binding intensity (ln)” value was found to be 9.4. The value for “ATGGGTATATTTCCACGTACAAAAAATCCGAATTGC [XGTACX_site1490]” was 9.23; that for “AAAAAAAAAAGACACACACACAAATACAAATACATA [CACACA_site6334]” was 10.

As for “TACAAACACCCATATACACACAAAAAAAAAATAAAA [CACACA_site5421]”, the “gcPBM binding intensity (ln)” value is 9.55. As for “CGTATATATATATACACACACATATATATATGTAAA [CACACA_site195]”, the figure is 9.69; as for “CTGTCTGCAGATATGGTGCATTTGTAAGATCTTACA [GTGCAC_site9870]”, 9.13.

For the sequence “AATAAATATAAATACACACCCATATAAATATAAATA [CACACA_site7264]”, the “gcPBM binding intensity (ln)” value is 9.85. As for “AACATATAAAAATATGCACACACAGGAATACAAACA [CACACA_site8127]”, the figure is 10.3; as for “TACAATTTATGACACACACACAATAATACCTATATA [CACACA_site6704]”, 9.95. As for “AATAAAAAAGAATATACACACATAAATATAAAATAT [CACACA_site683]”, the figure is 9.9; as for “CATAATATGACATACACACACAAAAAAAAAAAAATA [CACACA_site1285]”, 9.91. As for “TATATACACCCACATACACACAAATAAAAAAACACC [CACACA_site3414]”, the figure is 9.98; as for “TACACCCATAGACACACACACACGCATAAAAAAAAA [CACACA_site8428]”, 9.93; as for “CAAAAGAAGGTAAACACACACACACGCATACAAAAA [CACACA_site7724]”, 10.1. Consider “GGACATTTTTATAAGGTGCACGGTTTTGATATTACT [GTGCAC_site9892]”, for which the “gcPBM binding intensity (ln)” value is 9.46.

As to “CACATATAAATATTAACACACATAATGAGTTATATA [CACACA_site7316]”, the “gcPBM binding intensity (ln)” value was determined as 9.33. In the case of “TATATATAAAAACACACACACACACCCTATAATTAT [CACACA_site4063]”, the “gcPBM binding intensity (ln)” value worked out at 10.3. For “TAGAATAATCTATAAACACACAAACCCAACAAAAGA [CACACA_site6132]”, the “gcPBM binding intensity (ln)” value was 9.86. As for “GCTAGTTTTTTTTGGCGTACAGTACCGGTTTACTTT [XGTACX_site2606]”, the figure is 9.42; as for “AAAAGAATTACTTTCACACATATATATCTGTAAATA [CACACA_site5798]”, 9.15; as for “CCACTGTATGAATGCACACATTCATAGAATTGCTAT [CACACA_site2676]”, 9.24. The value for “ATTTCTCTATCGTAATGTACAAAAAAAAGGAAAAAA [XGTACX_site1323]” was 9; that for “ATATAAAGAAAAGGAACACACAAATATATATATATA [CACACA_site463]” was 9.57; that for “AAAGGAGGGAATTTTTCTAGGTGTGGAGTGCTACTC [XGTACX_negctrl_site63]” was 9.44. For “TATATTAAACCATGTAGTACCTTGAATAAATATTAT [XGTACX_site8254]”, the “gcPBM binding intensity (ln)” value was found to be 9.23. The value for “TATATTTATTTATATACACACACTTGTATAAAAAAT [CACACA_site2036]” was 9.4; that for “TTTTAACATAGAAGTACACACATATAATCAATCATA [CACACA_site5313]” was 9.6. The value for “AATAATATATTTAGGGGTACATAATAATATATTTTA [XGTACX_site8366]” was 9.27; that for “TATATATATACCAACACACATACATATATATATATA [CACACA_site1795]” was 9.46. Regarding “CATATATACTCATACACACACACACCGACACAGACA [CACACA_site5026]”, the “gcPBM binding intensity (ln)” value turned out to be 10.1.

Turning to “ATTAAATACATTAACACACACACAAATATATACATA [CACACA_site2881]”, the “gcPBM binding intensity (ln)” value was 10.1. The value for “AATAAAATAAAATACACACATACATACATACAAATG [CACACA_site2438]” was 10.2; that for “ATTATATAATTGTCTTCACACACACCGATATATATA [CACACA_site8883]” was 9.93. The value for “AATATAAGAAAAATAACACACACATAAACATATATA [CACACA_site8899]” was 10.1; that for “AATTAAAAAAAATACACACACACATACACATATATA [CACACA_site3298]” was 10.2.

As to “TTTTTTATAGTACATTACCAAAAAAAAAAAAAAAAA [GTGCAC_negctrl_site549]”, the “gcPBM binding intensity (ln)” value came out at 8.32. The value for “TTTTATAAATCTAAACGTATCTAAATGAATAATTAA [GTGCAC_negctrl_site44]” was 8.84; that for “TTTAACATAAATTAAACACACAATAAAATACATTAA [CACACA_site6699]” was 9.54. For “ATTATAAACCATAATTAACACACAAAATAAGTTACA [CACACA_site9057]”, the “gcPBM binding intensity (ln)” value stood at 9.75.

With “AGATTTAAATATCATACACACTTTATATATAATACA [CACACA_site4688]”, the “gcPBM binding intensity (ln)” value is 9.35.

As to “TATATATATAAATACACACACACACCGATATATATA [CACACA_site5408]”, the “gcPBM binding intensity (ln)” value was 10.1. In the case of “TAAATTAAAAAACACACACACAAAAAAAAAAAAAAA [CACACA_site2263]”, the “gcPBM binding intensity (ln)” value turned out to be 10. As for “CAATCAAAGAAACACACACACACCTAAACATAAAAG [CACACA_site2756]”, the figure is 10.2; as for “ACATAAAAATTATGCACACTTAATAAAGCGAAATGT [CACACA_site3183]”, 9.45; as for “TAAAATATAATAAAATGTACACGCATGCAATAGAAT [XGTACX_site7434]”, 9.65. The value for “TAAATAAATTTATACACACACACACGGATATAAATA [CACACA_site6532]” was 10.1. As for “TATTAATTCATTTTTTTTTTTTTTTTTTTTTTTTTT [CACACA_negctrl_site1215]”, the figure is 9.13.

Take “AAAAAAAATAAAAATAGTACTCAAAAAATTATGAAT [XGTACX_site3073]”: the “gcPBM binding intensity (ln)” value came to 9.19. On to “ATTTTTCTTTTATTAACACACATATAAATAAATACA [CACACA_site2876]”, for which the “gcPBM binding intensity (ln)” value was 9.22. As for “AATGCTATCATTAATGCACACATTTAAAATTAATAT [CACACA_site3548]”, the figure is 9.22; as for “GGCAAATTTATTATACCCACATACATACATACATAC [XGTACX_negctrl_site186]”, 9.24. On to “CTTTTTTTAATGATAACACACATGTTGTGCATAGAC [CACACA_site3270]”, for which the “gcPBM binding intensity (ln)” value was 9.32.

In the case of “AATATATACATACATACATGCACATATATATATATA [TGCATGCA_site393]”, the “gcPBM binding intensity (ln)” value was determined as 9.36.

As to “ATTATAAGAAGGGGGGGTACATAAATATAAATGTAT [XGTACX_site5624]”, the “gcPBM binding intensity (ln)” value came to 10.3. The value for “TATATATATATATACACACACACCCTAAAAATATAT [CACACA_site1611]” was 9.97; that for “ATTATAAATATATTTTGTACTTAAAAGGAAAAAAAA [XGTACX_site55]” was 9.02. On to “AAATAATATAAATACACACACACATATATAAATACA [CACACA_site4465]”, for which the “gcPBM binding intensity (ln)” value turned out to be 10.2.

“CAAAAACATACCTACACACACAATATGTATAAATAA [CACACA_site7617]”: the “gcPBM binding intensity (ln)” value amounted to 10. Take “CATACATACAGACACACACACATATTTATATTTATA [CACACA_site6172]”: the “gcPBM binding intensity (ln)” value stood at 9.94. On to “CCTAAATAAATGGACACACACATATATATATATATA [CACACA_site1439]”, for which the “gcPBM binding intensity (ln)” value worked out at 9.49. Take “ACTTGTAAGAGACACACACACACACGGATATAAATA [CACACA_site6517]”: the “gcPBM binding intensity (ln)” value is 10.1. The value for “ATGTACCTATTTCATACACACACACCCACAAACAAA [CACACA_site8232]” was 10; that for “ACTTGTAAGAAACACACACACACACCCATATATATA [CACACA_site796]” was 10.4. As for “TTGTATATACTATACACACACATACATACATACATA [CACACA_site814]”, the “gcPBM binding intensity (ln)” value came to 9.85.

Consider “GGATATAACAAACACACACACACATATATATATATT [CACACA_site4141]”, for which the “gcPBM binding intensity (ln)” value came out at 10.2. The value for “GTAATTTTATATGGTTGTACATATATATATATATAT [XGTACX_site6659]” was 9.32; that for “AATCACCAAATATGTACACACCTTAACATGTTTATA [CACACA_site5180]” was 9.64; that for “ATAAATACATATAAAAGTACACACACACACATATAT [XGTACX_site1744]” was 10.4. As for CATATAAAAAATATGGTGCAGTTTTTTTTTTTTTTT, the figure is 9.1; as for “CATATACATACACATACACACATACACCCATACACA [CACACA_site8514]”, 9.77. As for “TAAAAGAAATAATATACACACATATATAAAAATAAA [CACACA_site1329]”, the figure is 9.6. Regarding “GTAACATACACATATACACACACACCGATATACATA [CACACA_site8278]”, the “gcPBM binding intensity (ln)” value amounted to 10.2. The value for “TATAGATACATATACACACACACACCCACATATATA [CACACA_site3436]” was 10.2; that for “TATCTCATAGTATACACACACACACCCACCCATATA [CACACA_site1739]” was 10.4. Turning to “ATAGTATACAGACACACACACACACGGATATAAATA [CACACA_site6914]”, the “gcPBM binding intensity (ln)” value is 10.3. As for “TTTTGTTAAAAAGATGTATATTTTATAAATATTTAT [CACACA_negctrl_site101]”, the figure is 8.92; as for “AAAAAAAAAAAACACACACACACACCCAAATATATA [CACACA_site150]”, 10.1. The value for “ATAAAAAAATCAGACACACACACGTAAACACATACA [CACACA_site5529]” was 10.1; that for “AATCTAATATAATGCACACATAAAAAAAAATCAAAC [CACACA_site3633]” was 9.8. As for “ATTCATTCATATGTTACACACACACGCCCACATAAA [CACACA_site7513]”, the figure is 10.3; as for “AAGAATCATATTTAAACACACATACAGATATATATA [CACACA_site5787]”, 9.51. As to “CAGTTGGAAGGAAAGTGTACATAAAAAAAAATATAA [XGTACX_site8784]”, the “gcPBM binding intensity (ln)” value stood at 9.09. As to “TATAATAGTTCATAGGTGCAATATAATAAATTTATA [GTGCAC_site9573]”, the “gcPBM binding intensity (ln)” value came out at 9.13. Consider “AAGTGTCAAAGTTACACACACAAACTTGTCATTTTT [CACACA_site837]”, for which the “gcPBM binding intensity (ln)” value is 9.75. The value for “ATTATCTATCGTTTTTGTACTTACACCTTAATACAA [XGTACX_site7337]” was 9.58.
